Assay outcomes: PubChem BioAssay, National Center for Advancing Translational Sciences (NCATS)
PLK1 PBD inh = PLK1 (human) polo-box domain binding inhibition; P53350; Plk1 PBD binding of FITC phosphopeptide, fluorescence polarization; Potency, µM, for the others: max response, negative = inhibition, hits mostly inhibitors; 360,000 compounds, 2.8% hits; AID 720504; note: series mostly up to about 57 µM; % is set by controls: 0 for no effect and ±100 for the full control effect; nearly all actives have a fitted effect of over 65% in size
L3MBTL1 inh = L3MBTL1 (human) inhibition | Potency, µM (top dose mostly 57.1 µM), for the others: top-dose activity, negative = inhibition, usual class: inhibitors | 230,000 compounds, 0.66% hits | Q9Y468 | AlphaScreen L3MBTL1–H3K9me1 peptide binding; note: % is set by controls: 0 for no effect and ±100 for the full control effect; nearly all actives have a fitted effect of over 60% in size
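L3MBTL1 (50 nM) pre-complexed 30 min with biotinylated H3(1-15)K9me1 peptide (75 nM), then compounds added for 30 min at room temperature; AlphaScreen streptavidin donor/nickel chelate acceptor beads (10 ug/mL final) read after 30 min dark incubation.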
JMJD2A Tudor inh = blocks the human JMJD2A Tudor domain; AlphaScreen JMJD2A-Tudor / H3K4me3 peptide binding; 390,000 compounds, 4.4% hits; Potency, µM (top dose mostly 114 µM), inactives show top-dose activity change, negative = inhibition, usual class: inhibitors; O75164; AID 504339; note: % is set by controls: 0 for no effect and ±100 for the full control effect; nearly all actives have a fitted effect of over 50% in size
BAZ2B inh = BAZ2B (human) inhibition | Q9UIF8 | AlphaScreen BAZ2B-H3K14Ac peptide displacement | Potency, µM (titrated, usually from 114 µM), without a hit: at the top dose activity change, negative = inhibition, usual class: inhibitors | 360,000 compounds, 4.4% hits; note: % is set by controls: 0 for no effect and ±100 for the full control effect; nearly all actives have a fitted effect of over 60% in size
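BAZ2B (50 nM) with biotin-H3(5-23)K14Ac peptide (50 nM) in PBS pH 7.4, 0.01% Tween-20, preformed 30 min, then compound 30 min at room temperature; top concentration 110uM. AlphaScreen streptavidin donor/nickel chelate acceptor beads (10 ug/mL final), 20 min dark, signal read.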
VDR inh = vitamin D3 receptor (human) inhibition; P11473; VDR-SRC2-3 peptide fluorescence polarization, 2 h; Potency, µM, without a hit: max response, negative = inhibition, hits mostly inhibitors; 400,000 compounds, 0.93% hits; note: % is set by controls: 0 for no effect and ±100 for the full control effect
Target sequence (P11473 whole entry, looked up): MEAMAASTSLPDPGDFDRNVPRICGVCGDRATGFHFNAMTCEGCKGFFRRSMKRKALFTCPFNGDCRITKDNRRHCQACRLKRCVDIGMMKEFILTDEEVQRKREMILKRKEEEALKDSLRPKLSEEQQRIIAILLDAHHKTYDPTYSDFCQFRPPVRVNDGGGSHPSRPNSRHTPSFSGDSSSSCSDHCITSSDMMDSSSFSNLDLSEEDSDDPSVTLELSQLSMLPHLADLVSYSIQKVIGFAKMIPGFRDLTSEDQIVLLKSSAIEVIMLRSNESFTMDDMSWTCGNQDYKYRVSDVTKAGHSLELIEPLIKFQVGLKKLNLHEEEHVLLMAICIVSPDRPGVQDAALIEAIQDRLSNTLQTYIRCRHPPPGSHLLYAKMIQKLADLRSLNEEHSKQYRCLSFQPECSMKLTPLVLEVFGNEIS
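The screen uses fluorescence polarization to detect compounds that interfere with recruitment of the SRC2-3 coactivator peptide to VDR; plates are read after 2 h at room temperature.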
HP1b binding inh = inhibitors of HP1-beta chromodomain binding to methylated histone tails. Potency, µM (series often up to 114 µM), for the others: at the top dose activity change, negative = inhibition, actives largely listed as inhibitors. 390,000 compounds, 0.56% hits. P83916. AlphaScreen HP1-beta / biotin-H3K9me3 peptide binding; note: nearly all actives have a fitted effect of over 70% in size
Target sequence (P83916 whole entry, looked up): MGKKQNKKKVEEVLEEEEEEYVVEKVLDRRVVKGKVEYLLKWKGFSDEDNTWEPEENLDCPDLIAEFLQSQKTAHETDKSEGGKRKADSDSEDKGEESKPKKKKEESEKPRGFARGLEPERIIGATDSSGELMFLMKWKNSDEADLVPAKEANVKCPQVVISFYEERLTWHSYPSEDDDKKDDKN
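Compound inhibition of the preformed complex between 50 nM HP1-beta and 50 nM biotinylated H3K9me3 peptide was read by AlphaScreen. Buffer was PBS pH 7.4 with 0.01% Tween-20. Incubations ran 30 min at room temperature, with 10 ug/mL donor/acceptor beads.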
Numbers without * were called inactive; ? = inconclusive; . = not tested or not shown; [ ] = another dose, or the depositor's remark. Most compounds without a hit are left out; they make up all but 6.9% or so of the library. Calls come from the whole dose curve; as a rule, active = well fitted curve in the direction sought with a large enough effect; inconclusive = small, poorly fitted or top-dose-only effect, or another doubt; inactive = no such curve, though single readings can be large; an effect the other way counts as inactive or inconclusive. Potency is the fitted concentration of half-maximal effect.

SMILES	PLK1 PBD inh	L3MBTL1 inh	JMJD2A Tudor inh	BAZ2B inh	VDR inh	HP1b binding inh
Fc1ccccc1N1CCN(Cc2cccnc2)CC1	-1%	8%	1.6µM*	56µM*	0%	?
CC1(C#CC[N+]2(C)CCCCC2)CCC2C(O1)c1ccccc1OC2(C)C (stereo not drawn)	?	.	-26%	56µM*	-12%	?
O=C(c1cnccn1)N1CCC2(CC1)CCN(c1ncccn1)CC2	.	.	.	.	-4%	.
O=c1c2cc(F)ccc2sn1-c1ccccc1Cl	2.7µM*	.	.	.	.	.
CCOC(=O)c1c(C)[nH]c(C)c1C(=O)COC(=O)c1ccc(Cl)c(S(=O)(=O)NCc2ccccc2)c1	?	.	56µM*	?	9%	-36%
FC(F)(F)c1ccccc1NC(=S)N/N=C1\CC2CC=CC12 (stereo not drawn)	?	46%	-37%	71µM*	9%	?
COc1ccc2[nH]c(C)c(CCN3C(=O)C4CC=CCC4C3=O)c2c1 (stereo not drawn)	21µM*	-7%	25µM*	?	?	-14%
CCOc1cc(CNc2ccc(O)cc2)cc(Br)c1OCc1ccccc1F	-2%	16µM*	50µM*	-32%	79µM*	18µM*
COc1cc(CN2CCCC(C)C2)cc([N+](=O)[O-])c1O (stereo not drawn)	-8%	-6%	-11%	-9%	-10%	2%
O=C(CSc1nc2ccccc2n1CCc1ccccc1)c1ccc(O)c(O)c1	?	3.2µM*	7.9µM*	2.5µM*	-20%	25µM*
COCCOc1ccc(C(F)(F)F)cc1Nc1nc2ccccc2o1	6.7µM*	.	28µM*	13%	?	30%
O=C(CCCOc1ccccc1)Nc1ccc(Cl)cn1	-6%	4%	-5%	-11%	-15%	19%
CN1CCN(c2ccc(CNS(=O)(=O)c3ccc(F)cc3Cl)cc2)CC1	2%	.	-1%	-13%	11%	24%
CC1C/C(=C/c2cccn2C)C(=O)/C(=C/c2cccn2C)C1 (stereo not drawn)	14%	.	25µM*	32µM*	-9%	40µM*
CN(C)CCNc1nc2sc3c(c2c(=O)n1-c1ccccc1)CCCCC3	1%	.	-18%	-10%	3%	3%
CCc1cc(C(=O)c2ccc(C)cc2)c(NC(=O)CCl)s1	-7%	35µM*	-29%	-11%	-40%	19%
CC1CN(Cc2ccccc2Cl)CC(C)O1 (stereo not drawn)	-2%	.	4.5µM*	32µM*	-7%	?
CCn1c(SCC(=O)NNC(=O)c2ccc(OC)cc2)nnc1C1CC1	3%	.	?	10%	4%	5%
NCCCC(O)(P(=O)(O)O)P(=O)(O)O	.	.	.	.	8%	.
Cc1ccc(-c2n[nH]c(=S)n2/N=C/c2ccc(C(=O)O)cc2)cc1	-14%	.	3.2µM*	-16%	0%	34%
O=C(/C=C/c1ccc([N+](=O)[O-])cc1)NCCc1ccccc1	17µM*	5%	?	-14%	?	16%
CCN(CC)CCCNC(=O)c1cn(C)c2ccc(S(=O)(=O)N3CCOCC3)cc2c1=O	.	.	8%	.	-3%	35%
CC(CN1CCN(C)CC1)OC(=O)c1cccc(F)c1 (stereo not drawn)	-13%	4%[2.29 µM]	-1%	3%	2%	68%
Cc1ccc([C@H]2C(C(=O)O)=CC[C@@H](c3ccc(C(C)C)cc3)N2S(=O)(=O)c2ccc(C)cc2)cc1	24µM*	-8%	?	.	-16%	6%
CCOC(=O)c1c(NC(=O)C2CCCCC2C(=O)O)sc2c1CCCCC2 (stereo not drawn)	?	8%[11.4 µM]	-27%	?	-13%	-2%
SMILES	PLK1 PBD inh	L3MBTL1 inh	JMJD2A Tudor inh	BAZ2B inh	VDR inh	HP1b binding inh
Cc1cccc(C(=O)Nc2cccc(OCc3cc(=O)n4c(C)csc4n3)c2)c1	.	.	-14%	0%	3%	42%
CN1/C(=C\C=C2/SC(=S)N(CC(=O)O)C2=O)C(C)(C)c2ccccc21	113%	-24%	?	28µM*	0%	35µM*
Cc1cc(=O)n(CC(=O)N2CCN(c3ccc(F)cc3)CC2)c2c1c(C)nn2C	.	.	-20%	?	-10%	13%
Cc1nc(N2CCN(c3ccccc3)CC2)nc2c1C(=O)CCC2	-7%	.	-26%	-37%	13%	3%
O=c1[nH]c(-c2ccccc2Cl)nc2c1sc(=S)n2-c1ccccc1	-13%	0%	-21%	-16%	13%	15%
CCCN1C(=O)/C(=C/c2ccncc2)SC1=S	-17%	-25%	?	25µM*	?	?
Cc1cccc(NC(=S)NNC(=S)NCc2ccccc2)c1	-27%	.	?	-2%	89µM*	-25%
CSc1nn(Cc2ccc(Br)cc2)c(N(C(C)=O)C(C)=O)c1S(=O)(=O)c1ccccc1	.	.	2%	-1%	-19%	32%
CCC(C)NS(=O)(=O)c1ccc(S(=O)(=O)N2CCCC3(CCCCC3)C2)cc1 (stereo not drawn)	-6%	.	-18%	6%	-13%	7%
CCOc1ccc(-c2cc(C(=O)NCCCN3CCCC3)c3ccccc3n2)cc1	-19%	.	-18%	-22%	-21%	36%
N#Cc1cc2c(nc1SCc1ccccc1)CCCCC2	3.8µM*	10%	13%[11.4 µM]	91%	-21%	99%
O=[N+]([O-])c1cc(Cl)cc(/C=N/Nc2nc3ccccc3s2)c1O	27µM*	-19%	-25%[11.4 µM]	6.3µM*	-20%	?
Cc1nc(S(=O)(=O)N2CCOCC2)c(C#N)c(C)c1Cl	?	0%	79µM*	-25%	-8%	2%
CC(C)(C)c1ccc(-c2nc(SCCCOc3ccccc3)n3[nH]c(=O)cc3n2)cc1	.	.	50µM*	50µM*	-4%	-21%
CCOC(=O)c1ccccc1NC(=O)CSc1nc2cn(CC)nc2c(=O)n1Cc1ccc(Cl)cc1	.	.	-9%	-11%	-17%	27%
COc1ccc(/C(C)=N/N=C2/NC(=O)CC(C(=O)O)S2)cc1 (stereo not drawn)	12µM*	4%	45µM*	-3%	?	8%
O=C1NC(=S)S/C1=C\c1cc(Cl)ccc1Cl	21µM*	.	?	.	?	-34%
Cc1cc(NS(=O)(=O)c2ccc(Nc3nc(-c4sc(N)nc4C)cs3)cc2)no1	30µM*	?	56µM*	?	?	?
CN(C)c1ccc(C(c2nnnn2C(C)(C)C)N2CCN(C(=O)c3ccco3)CC2)cc1 (stereo not drawn)	-2%	-4%	-28%	-30%	16µM*	-16%
c1cnc(N2CCN(Cc3ccc4c(c3)OCO4)CC2)nc1	0%	-2%	-17%	-17%	0%	22%
Cc1cccc(NC(=O)CN2CCCCCC2)c1	2%	.	20µM*	?	19%	50µM*
COc1ccc(CN2CCc3c([nH]c4ccccc34)C2)c(OC)c1C	-9%	-5%	1.3µM*	45µM*	-9%	?
